Measurements published in ChEMBL document CHEMBL3988442, “University of Dundee, Small-Polar-MMV Screening Library” (2021).
Hit rate of the full screen: of about 48,000 compounds, about 13,000 (27%) showed an effect of 50% or more. Some of the results follow.

The molecules below were run on Wolbachia pipientis (assay: Anti-Wolbachia Cell-Based Screen). Conditions: 5 µM.
Format: functional
Set-up: scale not given: in the data most compounds retested in dose-response had high values

| SMILES | Percent Effect |
| --- | --- |
| O=C1CC(NCc2ccncc2)CN1CCc1cccc(Cl)c1 (stereo not given) | 73.7% |
| Cc1ncc(CN(C)CC2CCCN2c2cccnn2)s1 (stereo not given) | 0.5019% |
| O=c1ccc(-n2ccnc2)nn1CCNS(=O)(=O)c1ccc(F)c(Cl)c1 | 15.65% |
| Cc1cncnc1C1CCN(C(=O)CN(C)C)CC1 | 107.4% |
| CC(NCc1ccco1)c1nnc2n1CCCC2 (stereo not given) | -19.1% |
| CC1(C)OCC2(CO1)CN(C(=O)c1ccccc1Cl)C2 | 5.486% |
| Cc1cc(C)c(CNC(=O)N2CCN(c3cnccn3)CC2)c(=O)[nH]1 | -4.919% |
| OC1(CNCc2noc(Cc3ccccc3)n2)CCCNC1 (stereo not given) | 0.3473% |
| COc1cccc(N2CCN(Cc3ccc4occc4c3)CC2=O)c1 | 113.8% |
| Cc1ccc(CN(C)Cc2ncc(C(C)(C)C)o2)o1 | 106.2% |
| Cc1ccc(NC(=O)c2ccc(=O)n(CC(=O)NC3CCCC3)n2)cc1 | 106.4% |
| CC(C(=O)NC1CC1)n1nc(-c2cccs2)cc(N)c1=O (stereo not given) | 130.1% |
| COc1ccc(CNc2cc(-c3nc(C)no3)ccn2)c(OC)c1 | -6.518% |
| COc1c(C(=O)NCc2cccnc2)nnn1Cc1ccc(C)cc1 | 7.937% |
| Cn1cc(C2CC(=O)NC23CCN(C(=O)c2ccc[nH]2)CC3)cn1 (stereo not given) | -5.816% |
| Cc1c(S(=O)(=O)N2CCCC2c2nnc(-c3ccsc3)o2)cnn1C (stereo not given) | 130.9% |
| COc1cccc(OCCNCc2c(C)nn(C)c2N(C)C)c1 | -5.717% |
| Cc1ccccc1N1CC2(CCN(c3nncs3)C2)CC1=O (stereo not given) | 115.5% |
| COc1ccccc1C1CNCCN1C(C)=O (stereo not given) | 170.5% |
| Cc1cccc(N2CCN(C(=O)c3c(C)nn(C)c3C)CC2)c1C | 34.44% |
| Cc1ccc(OCCN(C)S(=O)(=O)N2CCOCC2)cc1 | -11.92% |
| Cc1cc2c(cc1C)OC1(C=C2)CCN(CC(=O)N2CCOCC2)CC1 | 107.9% |

| SMILES | Percent Effect |
| --- | --- |
| Cn1cnc(S(=O)(=O)NCCCN2CCCC2)c1Cl | 98.8% |
| Cc1cccc(C(C(=O)NCc2nc(-c3ncccn3)no2)N(C)C)c1 (stereo not given) | -6.766% |
| CC(C)(CO)NC(=O)C1CCC(=O)N(Cc2ccc(Cl)cc2)C1 (stereo not given) | -2.281% |
| CCc1noc(CCCC(=O)Nc2cc(C(F)(F)F)c[nH]c2=O)n1 | 7.764% |
| NC(=O)N1CCC2(CCN(C(=O)c3cccnc3)CC2)C1.O=C(O)C(F)(F)F | 118.8% |
| O=C(C1CC=CC1)N1C[C@H]2CN(Cc3ccncc3)C(=O)[C@H]2C1.O=C(O)C(F)(F)F | 103% |
| COC(=O)CCCn1ccnc1C(C)c1ccccc1 (stereo not given) | 30.01% |
| Cc1nc(Cn2c3c(ccc2=O)CCN(CC2CCC2)CC3)cs1.O=C(O)C(F)(F)F.O=C(O)C(F)(F)F | -14.62% |
| O=C(NC1CC1)N1CCC2(CC1)CC(N1CCOCC1)c1ccccc12.O=C(O)C(F)(F)F (stereo not given) | 2.797% |
| CCCC(C)(C)NC(=O)c1cnc(CC)s1 | -7.388% |
| c1ccc(CCN2CCN(c3ccc4nncn4n3)CC2)cc1 | 80.05% |
| COCC1COCCC12CCN(C(=O)CCOc1ccccc1)CC2 (stereo not given) | 9.795% |
| Cc1ccc(NC(=O)NC(C)c2nc[nH]n2)s1 (stereo not given) | 10.15% |
| CCCn1cc(-c2cc(C(=O)N(C)C)c3ccc(OC)cc3n2)cn1 | 91.31% |
| Cc1occc1C(=O)N1Cc2nccn2CC(CN2CCCC2)C1.O=C(O)C(F)(F)F (stereo not given) | -14.64% |
| O=C(NCc1cn2c(n1)CN(Cc1ccncc1)CC2)C1CCC1.O=C(O)C(F)(F)F.O=C(O)C(F)(F)F | -6.264% |
| Cc1cc(C[C@@H]2CCC[C@H]2NCc2ccc(C(F)(F)F)cc2)on1.O=C(O)CC(O)(CC(=O)O)C(=O)O | 113.9% |
| COc1ccccc1N1CCN(C(=O)Cn2nc(C)cc2C)CC1(C)C | -9.26% |
| CN(Cc1ccncc1)C(=O)NCc1nnc2n1CCCCC2 | 124.1% |
| CCC(NC(=O)CCNC(=O)c1ccccc1F)c1cc(C)ccn1 (stereo not given) | -12.53% |
| O=C(NC1CC(=O)N(C2Cc3ccccc3C2)C1)c1csnn1 (stereo not given) | -8.023% |
| CCN(Cc1noc(C)n1)C(=O)C(c1ccccc1C)N(C)C (stereo not given) | 20.53% |

| SMILES | Percent Effect |
| --- | --- |
| COc1cc(-c2nccn2CCn2cccn2)cc2c1OCO2 | -19.98% |
| c1cnn(CC2CN(c3ncnc4ccsc34)CCO2)c1 (stereo not given) | -13.22% |
| Cc1csc2c(=O)n(C(C)Cc3cccnc3)cnc12 (stereo not given) | 4.44% |
| Cc1ccc(CNC(=O)CN(C)CC2CCN(CCO)CC2)s1 | -11.99% |
| CNS(=O)(=O)c1csc(C(=O)NCc2sccc2C)c1 | -10.67% |
| Cc1c(C(C)NCC2CCCC2)cnn1-c1ccc(F)cc1F (stereo not given) | 0.5195% |
| CC(C)CC(=O)N[C@H](C)c1c(-c2ccc(Cl)cc2)noc1C(=O)O.Cl | -0.2726% |
| COCCCNC(=O)CN(C)C(C)c1nc(C)no1 (stereo not given) | 131.6% |
| O=c1[nH]c(C2CCOC2)nc2ccc(Br)cc12 (stereo not given) | -44.09% |
| COc1ccc([C@@H]2CN(C(=O)CS(C)(=O)=O)C[C@H]2NC(C)=O)cc1 | -2.286% |
| CC(=O)N(C)c1nc(Cn2nnnc2C2CCCC2)cs1 | 98.73% |
| CCC(C(=O)NCc1ccccn1)N(c1cccc(C)c1)S(C)(=O)=O (stereo not given) | 1.713% |
| COCCN1C(=O)CCC12CCN(C(=O)CNC(C)=O)CC2 | 102.7% |
| CCOC(=O)N1CCC2(CC1)N=C(CCC(C)C)NC2=O | 0.1534% |
| CCS(=O)(=O)Nc1cnn(Cc2cccc(F)c2)c1 | 105.7% |
| O=C(O)C(F)(F)F.O=C(c1cscn1)N1C[C@H]2CCCC(OCc3cccnc3)[C@H]2C1 (stereo not given in full) | -12.9% |
| Cc1nn(C)c(C)c1CNC1CCOc2ccccc21 (stereo not given) | -9.351% |
| O=C(Nc1cnn(CC(=O)N2CCCO2)c1)c1ccccc1 | 1.203% |
| CC1(C)CN(C(=O)CC2CCC2)C[C@]1(C)O | 6.618% |
| CC(C)Nc1ccc(-c2ccnc3c2ccn3C)nn1 | -2.658% |
| O=C(NCCn1ccnc1)N1CCCC1c1ccsc1 (stereo not given) | 8.592% |
| Cc1cc(-c2cccc3c2CCNC3)cnc1-n1cnnc1 | 3.521% |

| SMILES | Percent Effect |
| --- | --- |
| COCCC(=O)NCCCOC1CCCc2ccccc21 (stereo not given) | 3.193% |
| COc1ccccc1-c1ccc(C(=O)N2C[C@H]3CC[C@@H]2CN(C)C3)cc1 | 3.488% |
| CCCOc1cc(CNC(=O)Nc2cccnc2N2CCCC2)ccn1 | 3.924% |
| CC(C)c1cccc(NC(=O)N2CC(N(C)C)C2)c1 | -4.396% |
| O=C(NCCc1cccs1)NC1CCN(c2ncccn2)CC1 | 110.6% |
| O=C1CCCN1CC1CN(C(=O)N2CCOCC2)Cc2nccn2C1 (stereo not given) | 4.749% |
| O=C(CCn1cnnn1)N1CCCC(CO)(CCCc2ccccc2)C1 (stereo not given) | 2.487% |
| CSCCC(NC(N)=O)C(=O)N1CCC(Cc2ccccc2)CC1 (stereo not given) | -1.467% |
| O=C1CCC2(CCN(c3ncc(F)cn3)CC2)N1CCN1CCCC1 | 20.59% |
| O=C(NCC1CC1)Nc1cnc2ccc(F)cc2c1O | 100.3% |
| CCOC[C@@H]1CC[C@H]2[C@H](CCN2S(=O)(=O)Cc2ccccc2)O1 | -7.135% |
| O=C(Cc1ccccc1)C1CCCN(Cc2cncn2C2CCCC2)C1 (stereo not given) | -39.33% |
| O=C(O)C(F)(F)F.O=C(O)C(F)(F)F.c1cncc(COCc2n[nH]c3c2CN(Cc2ccco2)C3)c1 | 1.979% |
| CSc1nccn1-c1ccc(C(=O)NCC2CC2)cc1 | 114.7% |
| CN(C)C(=O)CN1CCCc2c(F)cc(Br)cc21 | 1.685% |
| CC1CCC(O)(Cn2ncnc2-c2cccc(C#N)c2)CC1 (stereo not given) | -11.33% |
| CCN(Cc1cccc(Cl)c1)Cc1nc2c(cnn2C)c(=O)[nH]1 | 6.587% |
| O=C1CCCN1c1cccc(CNCc2cc(F)ccc2F)c1 | -5.013% |
| CN1CCCC1CCn1ccnc1-c1nc(-c2ccccc2)no1 (stereo not given) | -1.363% |
| CN(C)C(=O)N1CC[C@@H](c2ccc3ccccc3c2)[C@H](O)C1 | 2.148% |
| COc1ccc(CC(=O)N2CC[C@@]3(O)CCNC[C@H]3C2)c(OC)c1 | -12.62% |
| CCn1cncc1CNc1ccc(-c2nc(CC(C)C)no2)cn1 | 7.108% |

| SMILES | Percent Effect |
| --- | --- |
| Cc1nc(N(C)CCCc2nccn2C)c2nc(C)oc2n1 | -2.669% |
| O=C(CCOCC(F)(F)F)N1CCCC1c1noc(C2CC2)n1 (stereo not given) | 110.3% |
| CC(C(=O)Nc1ncccn1)N1CCc2[nH]nc(C(F)(F)F)c2C1 (stereo not given) | -12.45% |
| Cc1ccc(C(=O)NCCN2CCOCC2)c(=O)[nH]1 | 10.08% |
| Cc1noc(C(C)N2CCN(CCN3CCCC3=O)CC2)n1 (stereo not given) | 121% |
| Cc1ccc(CNC(=O)NC(C)CCS(C)(=O)=O)cc1F (stereo not given) | -1.224% |
| Cc1ccc2c(ccn2CCC(=O)N2CCC(C(N)=O)CC2)c1 | 23.62% |
| CCN1CCN(CC(O)c2ccc(Br)cc2)CC1 (stereo not given) | 16.45% |
| c1cc(CCN2CCC(NCc3ccsc3)CC2)ccn1 | -8.408% |
| Cc1ccc(C(=O)N2CC[C@H](N3CCOCC3)[C@H](CCCO)C2)cc1O | -3.81% |
| Cc1cncc(C(=O)N2CCC3(CC2)C(=O)Nc2ccccc23)c1 | -7.764% |
| c1cnnc(-c2noc(COCC3CCCO3)n2)c1 (stereo not given) | -7.3% |
| Cn1ncc2c1CN(C(=O)Cc1ccccn1)CC2COCC1CC1.O=C(O)C(F)(F)F.O=C(O)C(F)(F)F (stereo not given) | -6.419% |
| CC(C)c1ncc2c(n1)CN(Cc1ccc(C(N)=O)cc1)CC2 | -9.095% |
| O=C(COC1CCCC1)N1CCCC1c1noc(C2CC2)n1 (stereo not given) | -26.64% |
| CNC(=O)[C@@H]1C[C@@H](N)CN1c1nc(N2CCCC2)nc(C)c1C | 2.441% |
| Cc1cnc(C(=O)N2CCCC(c3c(C)c(=O)nc4n3CCC4)C2)cn1.Cl (stereo not given) | 99.49% |
| Cc1ccnc2c1NC(=O)CN2C(=O)CCc1cccs1 | 21.37% |
| Cc1cc(-c2cnc(N3CCSCC3)nc2-c2ccc(C)s2)on1 | 126.2% |
| O=C(N1CCCC1)N1CC[C@H]2OCC[C@@]2(COc2ncccc2F)C1.O=C(O)C(F)(F)F | -10.69% |
| CNc1ncc(C(=O)N2CCCC(Cc3ccccc3OC)C2)s1 (stereo not given) | -5.807% |
| CCOc1ccc(-c2cc(=O)n3c(n2)CCCCC3)cc1 | 126.5% |
